Screens as filed in PubChem BioAssay.
The list is not random: actives were taken first. Their share in the collection is about 5.7%.
Myeloid diff 2: induction of myeloid progenitor differentiation, primary screen, cell-based, flow cytometry, MLPCN library; hit rate 1% among 360,000; calls only at 10 µM; ER-HoxA9 myeloid progenitors, lysozyme-GFP differentiation; AID 624256, 2012;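 active means normalized GFP-positive differentiation at or above the plate's own cutoff, the solvent-only control mean plus 3 SD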;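 further: cells exposed to compound for four days before flow analysis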
MPTP inh: mitochondrial permeability transition pore inhibitors, primary screen, biochemical, isolated mouse mitochondria, absorbance; AID 602449, 2012; hit rate 1.4% among 360,000; inhibition, % at 10 µM; Ca2+ swelling absorbance, 30 min;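 active means inhibition of 50% or more, scaled per plate between neutral and stimulator controls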
rCAG binder: binders of r(CAG) RNA repeats, primary screen, biochemical, fluorescence; r(CAG) RNA repeat, TO-PRO-1 dye displacement fluorescence; inhibition, % at 3 µM; hit rate 1.3% among 370,000; AID 651821, 2012;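 active means inhibition above the plate cutoff, the mean of all test compounds on that plate plus 3 SD, cut at about 35% in these data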;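 further: higher means more dye released from RNA so lower well fluorescence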
GRIN3A LBD mod: binders of NR3A ligand-binding domain, primary screen, biophysical, differential scanning fluorimetry, uHTS; NR3A LBD differential scanning fluorimetry, Tm shift; 0% = protein alone, 100% = glycine-bound protein; Glutamate receptor ionotropic, NMDA 3A (GRIN3A) ligand-binding domain; hit rate 2.5% among 340,000; AID 1259313, 2017; Tm shift relative to glycine control, % at 25 µM;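 active means melting temperature shift of at least 10% of the positive control shift, at one fixed dose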
FAS TE block: FAS thioesterase domain inhibitors, primary screen, biochemical, fluorescence intensity, uHTS; Fatty acid synthase (Homo sapiens), P49327; recombinant FAS-TE, OMFH fluorogenic substrate, fluorescence endpoint; inhibition, % at 15 µM; hit rate 0.67% among 360,000; AID 602261, 2012;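 active means compounds whose normalised, plate-corrected inhibition of enzyme fluorescence in the single-dose primary screen is 50% or more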
rCAG binder conf: small molecules binding CAG repeat RNA – biochemical, fluorescence, confirmation | r(CAG) RNA repeat, TO-PRO-1 dye displacement fluorescence | AID 652065, 2013 | hit rate 70% among 4,300 | inhibition, % at 3 µM | shares compounds with rCAG binder;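 active means inhibition above a per-plate cutoff, the mean inhibition of sample wells plus 3 SD, cut at about 35% in these data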;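 further: loss of TO-PRO-1 fluorescence as compound displaces dye from 1x1 AA loop RNA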
dCAG dye counter: displacement of TO-PRO-1 from CAG DNA duplex, counter-screen for rCAG RNA repeat binder project, biochemical, fluorescence, TO-PRO-1 dye, d(CAG) DNA oligo; shares compounds with rCAG binder; inhibition, % at 3 µM; d(CAG) DNA oligo TO-PRO-1 dye displacement; hit rate 94% among 4,300;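 active means inhibition above its plate's cutoff, the mean test-well inhibition plus 3 SD, cut at about 4.8% in these data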;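 further: hits displace the dye from DNA and so lower well fluorescence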
Each line names hits and unclear results; the compound was inactive in the other large screens (follow-up assays come after a bar, where shown).

CC(=O)c1sc(NS(=O)(=O)c2ccc(C)cc2)nc1-c1ccccc1	rCAG binder 42.3 | rCAG binder conf inactive | dCAG dye counter 7.5
O=C(CSC1=NC(=O)C(c2ccccc2)C(=O)N1)Nc1cccc(Cl)c1 (configuration not stated)	none
COc1cc(C=Nn2c(-c3ccccc3F)n[nH]c2=S)ccc1OCc1ccccc1	rCAG binder 53.0 (no result: Myeloid diff 2, MPTP inh, GRIN3A LBD mod, FAS TE block) | rCAG binder conf 48.1 | dCAG dye counter 11.9
COc1ccc(-c2csc(NC(=O)Cc3cccc4ccccc34)c2C(=O)O)cc1	rCAG binder 61 | rCAG binder conf 54 | dCAG dye counter 17
COc1cccc(-c2nc(NCc3ccccc3)c3ccccc3n2)c1O	rCAG binder 38.2 | rCAG binder conf inactive | dCAG dye counter 14.6
CCn1c2ccccc2c2cc(C=Nn3c(-c4ccccc4C)n[nH]c3=S)ccc21	rCAG binder 49.0 (no result: Myeloid diff 2, MPTP inh, GRIN3A LBD mod, FAS TE block) | rCAG binder conf 56.0 | dCAG dye counter 23.1
O=C(O)CCC(=O)Nc1ccc(-c2nc3ccc(C(=O)c4ccccc4)cc3[nH]2)cc1	rCAG binder 45 | rCAG binder conf 35 | dCAG dye counter 7.9
Cc1cc(C(=O)CSc2n[nH]c(N)n2)c(C)n1-c1ccc2c(c1)OCO2	none
CCOc1ccc(C(=O)Oc2cc(C)[nH]c(=O)c2[N+](=O)[O-])cc1	rCAG binder 73.9 | rCAG binder conf inactive | dCAG dye counter inactive
CC(=O)c1c(C)[nH]c(C(=O)Nc2nc(C)cs2)c1C	none
O=C(O)CC(NC(=O)C1c2ccccc2Oc2ccccc21)c1ccc(Cl)cc1 (configuration not stated)	rCAG binder 39.1 | rCAG binder conf inactive | dCAG dye counter inactive
COc1ccc(CN(CC2CCC(C(=O)O)CC2)C(=S)Nc2ccc(C)c(Cl)c2)cc1 (configuration not stated)	rCAG binder 35 | rCAG binder conf inactive | dCAG dye counter 5.8
CS/C(Nc1cc(Cl)ccc1Cl)=C(/C#N)C(=O)c1ccco1	rCAG binder 47 | rCAG binder conf inactive | dCAG dye counter 5.7
COc1ccc(OC)c(C2=C[N+](=O)C(C)(C)C(C)(C)N2[O-])c1	none
CCCCCCCCN1C(=O)[C@@H](CC(=O)NCCCN2CCCC2=O)C[C@@]2(C(=O)OC)C1=C[C@H](C(C)(C)C)O[C@@H]2C	none (no result: Myeloid diff 2, MPTP inh, GRIN3A LBD mod, FAS TE block)
NNc1nc2sc3c(c2c(=O)[nH]1)CCc1ccccc1-3	rCAG binder 44 | rCAG binder conf inactive | dCAG dye counter 8.4
COC(=O)[C@]12C[C@H](CC(=O)NCCCN3CCCC3=O)C(=O)N(Cc3ccccc3)C1=C[C@H](COCc1ccccc1)O[C@@H]2C	none (no result: Myeloid diff 2, MPTP inh, GRIN3A LBD mod, FAS TE block)
CC(=O)O[C@H]1[C@H](C)OC=C[C@@H]1OC(C)=O	none
CCOc1cc(/C=C(/C#N)c2nc3ccccc3[nH]2)ccc1OCc1ccc(C(=O)O)o1	rCAG binder 49 | rCAG binder conf 39 | dCAG dye counter 8.6
CCCOC(=O)c1ccc(NC(=O)Cc2cccs2)cc1	none
COc1ccc(S(=O)(=O)/N=C2/NC(=O)/C(=C\c3cc(OC)c(OC)cc3[N+](=O)[O-])S2)cc1	rCAG binder 74.8 | rCAG binder conf 63.4 | dCAG dye counter 23.0
CCCCCCCCN1[C@@H](CC(=O)O)c2ccc(C(F)(F)F)cc2S1(=O)=O	rCAG binder 52.3 | rCAG binder conf inactive | dCAG dye counter inactive
CCCCOCCCNC(=O)C[C@H]1C[C@@]2(C(=O)OC)C(=C[C@H](C(C)C)O[C@@H]2C2CC2)N(Cc2cccc3ccccc23)C1=O	none (no result: Myeloid diff 2, MPTP inh, GRIN3A LBD mod, FAS TE block)
CC(/C=C/c1ccco1)=N\NC(=O)c1cc(Cl)ccc1O	rCAG binder 49.1 | rCAG binder conf 36.6 | dCAG dye counter 15.7
CC(C)(C)c1nnc(NS(=O)(=O)c2cc(Cl)ccc2Cl)s1	none
Cc1c(Cl)cccc1NC(=S)NCc1ccc(F)cc1	none
CCOC(=O)/C(C#N)=C\c1ccc(CC)s1	none
CCOC(=O)N1CCC(NC(=O)CN(c2ccc(C(C)C)cc2)S(=O)(=O)c2c(C)nn(C)c2C)CC1	none
O=C(NCc1ccccc1)c1ccc2nc(-c3ccco3)c(-c3ccco3)nc2c1	rCAG binder 56 | rCAG binder conf 56 | dCAG dye counter 26
Cc1nn(-c2ccccc2)c(N2CCCC2)c1/C=N/Nc1ccc(S(N)(=O)=O)cc1[N+](=O)[O-]	none
Cc1ccc(C)c(OCCC(=O)OCC(=O)NCc2ccc(F)cc2)c1	none
O=C(/C(=C(\[O-])c1ccccc1)[n+]1ccc2ccccc2c1)c1ccc(Cl)cc1	none
COC(=O)c1ccc2nc(-c3cccc(Br)c3)c(Cc3cccc(Cl)c3)n2c1	none (no result: Myeloid diff 2, MPTP inh, GRIN3A LBD mod, FAS TE block)
C[C@@H]1CN(C(=O)OC(C)(C)C)CCN1c1ccc(N2CCN(Cc3ccccc3)[C@@H](C)C2)c(C#N)c1	none (no result: Myeloid diff 2, MPTP inh, GRIN3A LBD mod, FAS TE block)
CC(=O)N(C)c1nnc(-c2ccccn2)s1	none
CC(C)N(C(=O)[C@H]1CC(CC(=O)NCC23CC4CC(CC(C4)C2)C3)C(=O)N2CCc3c([nH]c4ccccc34)[C@]12C)C(C)C (some centres not stated)	none
CCOC(=O)c1c(NC(=O)c2cc3n(n2)C(C(F)(F)F)CC(c2cccs2)N3)sc(C)c1C (configuration not stated)	none
Cc1cc(OCC(=O)N[C@@H](CSCc2ccccc2)C(=O)O)c2c(C)c(C)c(=O)oc2c1	rCAG binder 49 | rCAG binder conf 54 | dCAG dye counter 13
Cc1cc(NS(=O)(=O)c2ccc(NC(=O)C(C)Oc3ccccc3Cl)cc2)no1 (configuration not stated)	rCAG binder 36.0 | rCAG binder conf inactive | dCAG dye counter inactive
CC1CCN(c2ccc(C(=O)O)cc2NS(=O)(=O)c2ccccc2[N+](=O)[O-])CC1	none (no result: Myeloid diff 2, MPTP inh, GRIN3A LBD mod, FAS TE block)
O=C(OCC(=O)N1CCCCC1)c1ccccc1SCC(=O)N1CCCCC1	none
Cc1cc(/C=C2/C(=N)N3C(=NC2=O)SN=C3S(C)(=O)=O)c(C)n1-c1ccc(F)cc1	rCAG binder 68.6 | rCAG binder conf 79.2 | dCAG dye counter 46.5
Cc1[nH]c2ccccc2c1/C=N/NC(=O)c1cccc(S(=O)(=O)Nc2cccc(C(F)(F)F)c2)c1	rCAG binder 65, GRIN3A LBD mod 28 | rCAG binder conf 68 | dCAG dye counter 27
COc1ccc(-c2csc3ncnc(N4CCN(S(=O)(=O)c5cccs5)CC4)c23)cc1	none
CCOC(=O)C1=C(c2ccccc2)N=c2s/c(=C\c3ccco3)c(=O)n2C1c1cccs1 (configuration not stated)	rCAG binder 44 | rCAG binder conf inactive | dCAG dye counter 20
COc1cc([C@@H]2CC=C(C(=O)O)[C@H](c3cccc(Cl)c3)N2S(=O)(=O)c2ccc(C)cc2)cc(OC)c1OC	rCAG binder 44.7 | rCAG binder conf 44.7 | dCAG dye counter 10.3
O=C(OCc1ccccc1Cl)c1cc([N+](=O)[O-])ccc1N1CCOCC1	none
